# Bioassay records (PubChem)
# AHR act = activates the human aryl hydrocarbon receptor | actives 2.5% (n = 320,000) | activation, % at 5 µM | AHR-responsive luciferase reporter cells, luminescence | P35869; in the data active = activation above about 47%;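 also: 0% = vehicle wells and 100% = reference agonist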
# FXN GAA850 act = increases GAA850 frataxin promoter reporter activity; HEK293 lucGAA850 FXN promoter luciferase reporter, 24 h; percent of 10 µM SAHA response; activation, % at 6 µM; AID 540364; actives 0.56% (n = 360,000);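 active = activation above the average of all compounds screened plus 3 SD, cutoff fixed separately per campaign, cut at about 7.5% in these data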;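 also: 0% = DMSO wells and 100% = 10 µM SAHA wells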
# HSP90 inh = inhibitors of HSP90 luciferase refolding in rabbit reticulocyte lysate; luciferase refolding luminescence, 3 h; AID 1789; actives 0.91% (n = 290,000); inhibition, % at 5.6 µM;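 active = inhibition above the screen-wide mean plus 3 SD, computed separately per campaign, cut at about 16% in these data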;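 also: 0% = DMSO wells and 100% = 60 µM geldanamycin wells; inhibitors lower the luminescence because luciferase stays unfolded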
# HSF1 activator = increases HSF-1 driven luciferase reporter signal; NIH3T3-HGL HSF-1 luciferase reporter, MG132, 8 h; 100% = twice DMSO control signal; activation, % at 9 µM; actives 1.7% (n = 300,000);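 active = mean replicate activation of at least 50% with a set share of replicates each reaching 50%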;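 also: 0% = median of the neutral control wells and 100% = twice that signal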
# HSF1 inhib = HSF1 inhibition; actives 0.77% (n = 300,000); activity change, negative = inhibition, % at 7.5 µM (by protocol); AID 2098; NIH3T3-HGL HSE-luciferase, MG132-induced, luminescence 8 h; active compounds read low;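 active = more than half of replicate wells show activity change below -50%, luminescence cut by over half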;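 also: luciferase reports HSF-1 transcriptional activity via heat shock element; 0% = median of DMSO wells and -100% = zero luminescence signal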
# NR0B1 inh = inhibitors of human orphan nuclear receptor DAX1 (NR0B1); P51843; actives 0.99% (n = 340,000); HEK293 Gal4-DAX1 luciferase reporter, luminescence; inhibition, % at 6.75 µM; AID 504766;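 active = inhibition above the mean over all tested compounds plus 3 SD, cut at about 4.2% in these data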;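 also: 0% = DAX1-transfected cells with DMSO and 100% = empty-vector control cells with DMSO; inhibition shows as a rise in luminescence from relieved DAX1 repression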
# * = called active by the depositor; · = no result shown. A selection: hits, their analogues and other compounds. The true share with any hit is near 5.9%.
SMILES,AHR act,FXN GAA850 act,HSP90 inh,HSF1 activator,HSF1 inhib,NR0B1 inh
Cc1cc(OC(=O)c2cc(Br)ccc2Cl)c([N+](=O)[O-])c(=O)[nH]1,-3,1,1,1,2,1
CC12CCC(/C(=C/NNc3ccc([N+](=O)[O-])cc3[N+](=O)[O-])C1=O)C2(C)C (stereo not given),·,0,·,·,·,-1
O=C(NCc1ccc2c(c1)OCO2)NC12CC3CC(CC(C3)C1)C2,1,3,-5,-5,0,1
Cc1ccc2c(c1)c1c3n2CCN(CC#N)C3CCC1 (stereo not given),44,1,-3,-15,-2,6.5*
CC(C)(C)c1ccc(NC(=O)c2ccc(=O)[nH]n2)cc1,9,6,1,49,28,5.6*
COc1ccc(C(=O)O/N=C(\N)c2ccccc2)cc1OC,14,5,0,56*,32,5.9*
CC(O)CNc1nc2sc3c(c2c(=O)n1CCc1ccccc1)CCCCC3 (stereo not given),5,7,2,27,10,6.5*
CCOC(=O)c1oc2cc(O)c(CC)cc2c(=O)c1-c1cscn1,47,1,-4,-12,1,0
CC(=O)c1c(C)[nH]c(C(=O)Nc2ccccc2N2CCOCC2)c1C,72*,1,1,48,-8,1
COc1ccc(N/N=C(\C#N)C(=N)N2CCOCC2)cc1,19,2,1,-17,-13,5.3*
C/C(=N\NC(=O)c1nn(C)cc1Br)c1ccncc1,3,3,-4,4,2,7.6*
O=C1N/C(=C\c2ccccc2)c2ccccc21,13,0,2,14,9,1
CC(=O)c1cn(CC(=O)Nc2c(C)cccc2C)c2ccccc12,2,-2,2,2,-4,-3
COc1cc2ccccc2cc1C(=O)Nc1ccc(Cl)cn1,53*,7,-4,31,21,1
Cc1ccc(NC(=O)c2ccc([N+](=O)[O-])cc2Cl)nc1,3,5,1,52*,14,-1
COc1c2ccoc2nc2c(OC)cccc12,1,1,4,4,0,0
Cc1cnc(C(=O)Nc2ccc(-n3cnnn3)cc2)cn1,1,1,2,0,-6,2
COc1cc(C(C)=O)ccc1OCC(O)CN(CCO)Cc1ccccc1 (stereo not given),4,2,0,10,2,7.2*
COC(=O)[C@@H](Cc1ccccc1)NC(=O)Cn1cc(C)c(=O)[nH]c1=O,·,1,·,·,·,-1
Cc1ccc(C(=O)/C=C/c2cc(Br)cc(Br)c2O)o1,10,2,-2,89*,72,0
CCN(CC)c1ccc(NC(=S)NC(=O)c2ccco2)cc1,3,7,12,180*,142,0
N#Cc1cc([N+](=O)[O-])ccc1NC(=O)CSc1n[nH]c(=O)n1C1CC1,8,-1,·,·,·,0
CCN(CC)S(=O)(=O)c1ccc(-c2cn3cc(Cl)ccc3n2)cc1,-5,0,-2,3,2,-1
CCOc1ccc(N(CC(=O)NN=C2CCN(C)CC2)S(=O)(=O)c2ccc(Br)cc2)cc1,·,1,2,16,10,0
Nc1ncnc2nc(N3CCN(C(=O)c4ccccc4)CC3)[nH]c12,3,-1,-1,-80,-73*,0
SMILES,AHR act,FXN GAA850 act,HSP90 inh,HSF1 activator,HSF1 inhib,NR0B1 inh
Cc1ccc2cccc(SCC(=O)NCC#N)c2n1,1,1,-2,-9,-8,-1
CC1CCCCN1C(=O)COC(=O)c1cc(Cl)c2c(c1)OCO2 (stereo not given),·,5,·,·,·,3
CCOC(=O)N1CCN(C(=O)CCn2nc(-c3ccccc3)ccc2=O)CC1,-1,1,4,-16,-10,4.8*
CCNC(=S)Nc1cc(OC)c(NC(=O)c2ccco2)cc1OC,0,0,-1,8,1,0
Cc1ccccc1N(CC(=O)NCCSCc1ccccc1)S(C)(=O)=O,1,1,1,19,-5,1
CC1(C)c2[nH]c3ccccc3c2C[C@H]2C(=O)N(CCCO)CC(=O)N21,2,2,-1,6,-8,2
O=C(O)c1cc(-c2ccc(Cl)s2)[nH]n1,0,0,1,-14,-8,0
Cc1ccccc1OCC(=O)Nc1nnc(C2CC2)s1,-2,0,·,·,·,-1
O=C(Nc1ccc(F)c(Cl)c1)Nc1csc2ccccc12,73*,-1,-1,22,15,2
COc1ccc(-c2oc3ccc(N4CCOCC4)cc3c2C#CC2(O)CCCCC2)cc1,69*,4,·,17,1,1
CCNC(=O)c1ccc(=O)n(Cc2ccc(Cl)cc2Cl)c1,1,1,·,-3,3,1
N#CC(C#N)=C1C=CC=CN1/C(=C\c1ccccc1)C(=O)c1cccs1,22,1,2,214*,182,0
Cc1ccsc1/C=N/NC(=O)CNC(=O)c1cccc([N+](=O)[O-])c1C,0,-1,3,-15,-1,0
Cc1ccc(NC(=O)Nc2nc3ccccc3s2)cc1NC(=O)Nc1nc2ccccc2s1,54*,3,3,-21,-17,1
COCCN(C(=O)c1ccccc1Oc1ccccc1)c1c(N)n(CC(C)C)c(=O)[nH]c1=O,-1,0,·,·,·,0
O=C(OCc1ccc(F)cc1)c1cc(=O)c2ccccc2o1,1,1,1,8,0,-1
COc1ccc(-c2cc(-c3ccccc3O)[nH]n2)cc1OC,10,7,1,106*,67,4
Cc1ccc(NC(=O)CCC(=O)NNC(=O)COc2ccc([N+](=O)[O-])cc2)cc1C,53*,1,-1,11,-2,0
O=C1CC(=O)C(n2cncn2)C(c2ccc(Cl)cc2)C1 (stereo not given),-4,0,-2,-12,-5,5.8*
Fc1ccc(C2CC(c3ccco3)=NN2c2ccccc2)cc1 (stereo not given),-4,1,1,-13,1,-1
CCCN(CCC)S(=O)(=O)c1cccc(C(=O)Nc2ccc3c(c2)OCO3)c1,22,-2,0,-9,-2,0
COc1ccc2[nH]c(=O)c(CN(CCc3ccccc3)C(C)=O)cc2c1,8,0,2,15,-6,0
COc1ccc(C(=O)NC(=C(Cl)Cl)S(=O)(=O)c2ccc(C)cc2)cc1,3,2,3,10,13,-1
CCCCNC(=O)Cn1cnc([N+](=O)[O-])n1,0,-1,-2,13,-1,4.8*
CC(=O)Nc1ccc(-c2ccnc3c2CC(C)(C(=O)NCc2ccncc2)O3)cc1 (stereo not given),·,3,·,·,·,·
Cn1c2[n+](c3ccc(Cl)cc3c1=O)Cc1ccccc1-2,12,1,4,13,-3,5.7*
CCn1c(SC)nnc1C1CCCN(CC(=O)Nc2ccccc2N2CCOCC2)C1 (stereo not given),1,0,-3,67*,15,-1
CC(=O)Nc1nc2ccccc2n1CCOc1ccccc1Cl,9,2,-4,0,2,-1
